PubChem BioAssay AID493034 (The Scripps Research Institute Molecular Screening Center, 2011)
Out of some 2,400 compounds screened, about 2,200 (92%) were called active. The set was probably picked from earlier hits. Some of the results follow. Unmarked numbers belong to inactive results.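 Rule for the calls: active = mean inhibition over triplicate runs exceeds the cutoff derived for the earlier primary screen (cut at about 25% in these data); inactive = the rest.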

target: Platelet-activating factor acetylhydrolase IB subunit alpha2 (Homo sapiens) (UniProt P68402); experiment: PAFAH1B2 inhibitors, confirmation, biochemical, fluorescence polarization, FP-rhodamine probe, triplicate (AID 493034); settings: recombinant PAFAH1B2, FP-rhodamine probe fluorescence polarization; at 3.39 µM; stronger effect = higher value;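 note: 0% = enzyme with DMSO and 100% = wells lacking PAFAH1B2 protein; inhibitors lower polarization by leaving the probe unbound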
Sequence (P68402 whole entry, looked up): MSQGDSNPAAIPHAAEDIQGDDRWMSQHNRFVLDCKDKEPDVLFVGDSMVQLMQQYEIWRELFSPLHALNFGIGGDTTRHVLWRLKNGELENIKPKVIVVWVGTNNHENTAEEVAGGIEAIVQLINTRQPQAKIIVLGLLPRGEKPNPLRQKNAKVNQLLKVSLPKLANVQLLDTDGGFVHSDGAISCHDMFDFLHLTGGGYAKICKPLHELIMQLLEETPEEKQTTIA

SMILES | inhibition
COc1cc(C(c2c(C(=O)O)[nH]c3ccccc23)c2c(C(=O)O)[nH]c3ccccc23)ccc1OCc1ccccc1 | 37.9% (active)
COc1cc(/C=C(\CCC(=O)O)c2nc3ccccc3s2)ccc1OCC(=O)Nc1c(Cl)cccc1Cl | 57.7% (active)
O=S(=O)(Oc1ccccc1N1CCCCC1)c1ccccc1 | 14.5%
CC1CCN(S(=O)(=O)c2ccc(N=NC3=C(O)CC(C)(C)CC3=O)cc2)CC1 | 49.4% (active)
O=C1C(=O)N2C(=C1C(=O)N1CCCCCC1)c1ccccc1CC21CCCC1 | 32.8% (active)
CN1CCN(S(=O)(=O)c2ccc(Sc3nnc(-c4cccs4)n3-c3ccccc3)nc2)CC1 | 21.5%
O=C1NC[C@@H](c2ccccc2)OC(=O)[C@H](Cc2ccc(F)cc2)CC/C=C/C[C@H]1CC(=O)N(CCO)Cc1ccccc1 | 52.6% (active)
O=C(O)CC/C(=C\c1ccc(N2CCOCC2)c([N+](=O)[O-])c1)c1nc2ccccc2s1 | 91.2% (active)
N#C/C(=C/c1cn[nH]c1-c1ccc(Br)cc1)C(=O)O | 20.3%
CSCCC(NS(=O)(=O)c1ccc(Cl)cc1)C(=O)OCc1cccc(Cl)c1 (configuration not stated) | 23.1%
NS(=O)(=O)c1cccc(NC(=O)CC23CC4CC(C2)CC(CC(=O)Nc2cccc(S(N)(=O)=O)c2)(C4)C3)c1 | 27.4% (active)
O=C(CCc1ccccc1)c1c(O)cc(O)cc1O | 26.6% (active)
Cc1ccc(N2C(=O)CC(Sc3nc4ccccc4o3)C2=O)cc1Cl (configuration not stated) | 20.1%
O=C(COC(=O)CCSc1ccccc1)Nc1cc(F)ccc1F | 10.5%
C[C@H](CO)N1C[C@H](C)[C@@H](CN(C)C(=O)Nc2ccc(C(F)(F)F)cc2)Oc2c(NC(=O)Nc3ccc(C(F)(F)F)cc3)cccc2C1=O | 62.5% (active)
COc1ccc(/C=C\C(=O)CC(O)(c2ccccc2)C(F)(F)F)cc1 (configuration not stated) | 21.6%
O=C(O)c1[nH]c2ccccc2c1C(c1c(F)cccc1Cl)c1c(C(=O)O)[nH]c2ccccc12 | 33.3% (active)
Cn1cnc2cc(NCc3ccc(Cl)cc3)ccc21 | 35.2% (active)
COc1ccccc1NC(=S)NCCc1ccc(Cl)cc1 | 25.7% (active)

SMILES | inhibition
O=C(O)c1ccc(N=Nc2c(O)[nH]c3ccc(Br)cc23)cc1 | 25.6% (active)
CCOc1cc2[nH]c(=O)n(CCCC(=O)NCc3ccc(OC)cc3)c(=O)c2cc1OCC | 3.79%
O=C(O/N=C1/CCCc2occc21)c1ccc(Cl)cc1Cl | 19.3%
O=C(CCNS(=O)(=O)c1ccccc1)NCCCSc1ccccc1 | 22.4%
O=C(NCCSc1ncc(-c2ccc(F)cc2)[nH]1)c1ccc2c(c1)OCO2 | 20.8%
Cc1ccc(NC(=O)CN(C)C(=O)c2ccc3[nH]c4c(c3c2)CC(C)CC4)cc1 (configuration not stated) | 47.5% (active)
Cc1cc(C(C)(C)C)cc(S(=O)(=O)Nc2cccc(C(=O)O)c2)c1C | 23.3%
O=C1NC(c2cccs2)C(C(=O)c2ccccc2)C(O)(C(F)(F)F)N1 (configuration not stated) | 11.5%
CN(C(=O)Cc1c(C(=O)O)n(C)c2ccccc12)c1ccc(Cl)cc1 | 41.1% (active)
Cc1ccc(S(=O)(=O)n2nc(-c3cccnc3)nc2N)cc1 | 23.2%
Cc1csc(SCC(=O)NCCc2ccc(Cl)cc2)n1 | 22.8%
C=CCO/N=C(\C)c1c(O)c(C)c(-c2ccccc2)n(-c2ccccc2)c1=O | 25.2% (active)
O=C(NCCc1ccc(Cl)cc1)c1ccc(=O)[nH]c1 | 19.5%
O=c1[nH]c(CCl)nc2cc(-c3ccc(Cl)cc3)sc12 | 61% (active)
O=C(CN1CCN(S(=O)(=O)c2ccc(Br)s2)CC1)NC1CCCCC1 | 22.8%
CNC(=O)c1cc(C(=O)c2ccc(Cl)cc2)c(Br)[nH]1 | 14%
Cc1ccc(S(=O)(=O)Oc2ccc(/C=C3/C(=N)N4C(=NC3=O)SN=C4S(C)(=O)=O)cc2)cc1 | 50% (active)
O=S(=O)(Nc1ncccn1)c1ccc(NC(=S)NCCc2ccc(Cl)cc2)cc1 | 36.6% (active)
CCc1ccc(-c2cc(C(=O)Nn3cnnc3)c3ccccc3n2)cc1 | 30.2% (active)

SMILES | inhibition
O=C(c1cc([N+](=O)[O-])ccc1N1CCN(S(=O)(=O)c2ccc(Cl)c(Cl)c2)CC1)N1CCOCC1 | 27.3% (active)
Cc1ccc(-c2csc(N)n2)cc1 | 63.1% (active)
O=S(=O)(NC(=NCCc1ccc(Cl)cc1)c1ccccc1Cl)c1cccs1 | 110% (active)
CC(=O)Nc1ccc(NC(=O)C(C)OC(=O)C2(c3ccc(F)cc3)CCCC2)cc1 (configuration not stated) | 23.3%
Cc1ccc(SCC(=O)NC(C)c2ccccc2)cc1 (configuration not stated) | 21%
O=C(Cc1ccc(Br)cc1)Nc1ncc([N+](=O)[O-])s1 | 28.4% (active)
Cc1ccc(S(=O)(=O)N2[C@@H](c3ccc(Br)cc3)C(C(=O)O)=CC[C@H]2c2ccc(Cl)c(Cl)c2)cc1 | 85.2% (active)
CCCCCCCCCCCC(=O)O | 21.5%
O=C(CSc1nc(C2CC2)nc2ccccc12)Nc1ccc2c(c1)OCCO2 | 1.2%
CCc1ccc(C2CC(c3ccc(Cl)cc3)n3nc(N)nc3N2)cc1 (configuration not stated) | 30.1% (active)
Cc1ccc(S(=O)(=O)Oc2ccc(C3C4=C(CCCC4=O)N(CCC(=O)O)C4=C3C(=O)CCC4)cc2Cl)cc1 | 33.9% (active)
Cc1ccc(S(=O)(=O)Nc2ccc(S(=O)(=O)NCC3CCCO3)cc2)cc1 (configuration not stated) | 23.3%
S=c1[nH]nc(Cc2ccc(Br)cc2)n1/N=C/c1ccc(Cl)cc1 | 20%
COc1cc(C(=O)O[C@H]2CC(C)=CC[C@@]3(C)CC[C@@](O)(C(C)C)[C@H]23)ccc1O | 23.9%
N=C(N)c1ccc(N=Nc2c(O)ccc3c2[nH]c2ccccc23)cc1 | 33.4% (active)
COc1oc(C(=O)NC2CCCCC2)c(-c2ccc(Cl)cc2)c1S(=O)(=O)c1ccccc1 | 11.3%
CC(C)(C)Cc1nnc(NS(=O)(=O)c2ccc(F)cc2)s1 | 20.3%
CC(C)(C)c1ccc(S(=O)(=O)/N=C2\C=C(NS(=O)(=O)c3ccccc3)C(=O)c3ccccc32)cc1 | 11.4%
O=C(C[C@H]1C/C=C\C[C@@H](Cc2ccc(F)cc2)C(=O)OC[C@H]2CCCN2C1=O)N[C@@H](CO)Cc1ccccc1 | 35.2% (active)
